Fam108B inh: blocks mouse Fam108B hydrolase in RBBP9 counter-screen | recombinant Fam108B, FP-Rh probe fluorescence polarization | inhibition, % at 9.51 µM | actives 0.33% (n = 300,000);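 active = inhibition above the screen mean inhibition plus 3 SD, computed separately per campaign, cut at about 18% in these data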;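 note: inhibitors lower polarization as less probe binds the enzyme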
TCR CD3 inh: inhibitors of human TCR-CD3 interaction. AID 651800. actives 0.37% (n = 360,000). inhibition, % at 9.4 µM. TAMRA-labeled TCR probe fluorescence, biochemical; in the data active = inhibition above about 19%;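 note: recombinant mutant TCR 2C K166C tagged with TAMRA read by polarization; 0% = receptor in buffer alone and 100% = receptor with positive control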
PAD4 inh: PAD4 (human) enzyme inhibition | Q9UM07 | recombinant PAD4, RCA probe fluorescence polarization | inhibition, % at 6.36 µM | actives 0.41% (n = 330,000);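 active = percent inhibition above a cutoff equal to the mean of all tested compounds plus 3 SD, cut at about 15% in these data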;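 note: 0% = PAD4 with RCA probe and DMSO and 100% = probe without PAD4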
PME-1 primary: PME-1 (human) inhibition | actives 0.53% (n = 320,000) | inhibition, % at 5.9 µM | recombinant PME-1, FP-Rh probe fluorescence polarization | Q9Y570;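 active = inhibition above the campaign mean of all compounds plus 3 SD, cut at about 26% in these data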;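 note: competitive labeling of PME-1 active site by serine hydrolase directed probe; 0% = PME-1 with DMSO and 100% = wells lacking PME-1 enzyme; inhibitors block probe labeling so polarization falls and inhibition rises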
PRMT1 FP inh: PRMT1 (human) inhibition, primary screen. actives 1.3% (n = 370,000). recombinant PRMT1, activity-based probe fluorescence polarization. Q99873. inhibition, % at 2.79 µM. AID 652257;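 active = inhibition above about 21% made by adding two undisclosed values, limit read from the data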
Target sequence (Q99873 whole entry, looked up): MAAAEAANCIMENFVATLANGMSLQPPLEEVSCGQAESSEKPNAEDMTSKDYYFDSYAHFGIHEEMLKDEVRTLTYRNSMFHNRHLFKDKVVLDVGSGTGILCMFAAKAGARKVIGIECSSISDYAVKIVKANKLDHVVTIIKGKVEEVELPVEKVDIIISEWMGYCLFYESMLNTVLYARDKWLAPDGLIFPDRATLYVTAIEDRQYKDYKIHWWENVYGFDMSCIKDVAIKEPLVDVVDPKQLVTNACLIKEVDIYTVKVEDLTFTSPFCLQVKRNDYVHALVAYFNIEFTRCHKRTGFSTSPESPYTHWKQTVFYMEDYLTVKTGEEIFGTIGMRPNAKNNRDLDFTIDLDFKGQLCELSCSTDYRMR
SIAE primary: blocks human sialic acid acetylesterase | inhibition, % at 9.66 µM | SIAE FP-Rh probe binding, fluorescence polarization | AID 1053197 | Q9HAT2 | actives 0.69% (n = 370,000);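 active = inhibition above a cutoff: mean of compounds within the control limits plus 3 SD of those, cut at about 17% in these data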;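 note: 0% = plate median of compound wells and 100% = probe without SIAE protein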
The depositor's hits bear a star; / = no result given. Compounds with a hit are over-represented: about 2.6% of the library has one in this group of screens.

SMILES	Fam108B inh	TCR CD3 inh	PAD4 inh	PME-1 primary	PRMT1 FP inh	SIAE primary
O=C(CC(Nc1ccccc1Cl)C(=O)OCC(=O)c1cccs1)c1ccccc1 (stereo not given)	-6	9	-3	-5	21*	-1
Cc1ccc(Cn2ccsc2=NC(=O)CCl)cc1	-6	11	3	0	2	-4
CC(C)N(Cc1ccccc1)C(=O)CCS(=O)(=O)c1ccc2c(c1)oc(=O)n2C	1	1	-1	-3	22*	1
COc1ccc(Nc2nc(Cl)nc(Nc3ccc(OC)cc3)n2)cc1	0	3	-6	3	4	3
O=C(COC(=O)c1ccccc1C(=O)N1CCN(c2ccccc2)CC1)Nc1ccccc1	-2	-1	-2	-3	22*	5
CN(CCO)c1ccc2c(c1)Oc1ccccc1CN(Cc1cn(Cc3ccc(F)cc3)nn1)S2(=O)=O	/	/	/	/	-3	5
CCN(C[C@@H]1[C@@H](c2ccccc2)[C@H](CO)N1S(C)(=O)=O)C(=O)C1CCC1	/	/	/	/	-3	3
COc1ccc(-c2ccc(C(=S)N3CCN(C(C)=O)CC3)o2)cc1	0	8	-2	-6	22*	2
COc1ccc(C2Nc3ccccc3C(=O)N2Cc2ccco2)cc1COc1c(C)cc(NC(C)=O)cc1C (stereo not given)	/	/	/	/	1	-18
O=C(CSc1n[nH]c(-c2ccncc2)n1)c1ccccc1	-6	-6	-4	-4	2	-1
COc1cccc(NC(=O)C2CC(=O)N=C(N)S2)c1 (stereo not given)	2	3	-2	1	-1	2
Cc1cc(C(=O)OCC(=O)Nc2cc(S(=O)(=O)N(C)C)ccc2C)c2ccccc2n1	0	1	-1	28*	-3	16
COc1ccc(OC)c(C2C(C#N)=C(N)Oc3c2c(C)nn3-c2cccc(Cl)c2)c1 (stereo not given)	4	-11	35*	4	5	10
Oc1ccc(Br)cc1-c1nc2cnccn2c1NC1CCCC1	10	0	-3	26*	5	9
CC(C)C(NC(=O)C1CCCCC1)C(=O)NCc1ccccn1 (stereo not given)	-2	0	-6	-1	-1	-6
N#Cc1ccc(Nc2nc(-c3ccc(O)cc3O)cs2)cc1C(F)(F)F	/	/	-1	61*	/	/
CC(=O)Nc1ccc(S(=O)(=O)Nc2ncccn2)cc1	1	-5	5	2	0	-2
CC(C)(C)OC(=O)NCc1ccccc1/C=C/S(=O)(=O)NCc1ccc(F)cc1	/	/	/	/	-6	-6
O=[N+]([O-])c1ccc(N/N=C/c2cccc(O)c2O)c(S(=O)(=O)N2CCOCC2)c1	-6	-11	-3	31*	18	11
COc1ccccc1C1C([N+](=O)[O-])=CC([N+](=O)[O-])=CN1C (stereo not given)	2	1	-5	0	0	2
O=[N+]([O-])c1ccc(-c2ccc(C=Nc3cccc4ccccc34)o2)cc1	-2	-1	24*	-2	22*	-1
CCCCn1c(/C=N/Nc2nc3ccccc3[nH]2)nc2ccccc21	4	5	-8	52*	0	7
Cc1cccc(-c2nnc(SCC(=O)c3ccc(F)cc3)n2C)c1	/	/	/	/	-1	-1
O=C(O)CCC(=O)Nc1sc2c(c1C(=O)Nc1cccc3ccccc13)CCCCC2	10	-1	-13	6	24*	12
CC1C=CC=CCCC=CC=CC=CC=CC(OC2O[C@H](C)[C@@H](O)[C@H](N)[C@@H]2O)CC(O)C(C(=O)O)C(O)CC(=O)CC(O)C(O)CCC(O)CC(O)CC(O)CC(=O)OC(C)C(C)C1O (stereo not given in full)	/	/	/	/	0	4
SMILES	Fam108B inh	TCR CD3 inh	PAD4 inh	PME-1 primary	PRMT1 FP inh	SIAE primary
Cc1cccc(N/N=C/c2ccc(O)c(O)c2O)c1	7	6	0	1	33*	-2
CNC(=O)c1c(NC(=O)c2ccc(S(=O)(=O)N3CCCC3)cc2)sc2c1CCN(C(C)C)C2	3	0	-2	34*	-7	5
Nc1cc2sc(-c3ccc(C(=O)O)cc3)nc2cc1Cl	0	-7	-2	-1	3	-20
CC(C)CCN1C(=O)c2cccc3c(N)ccc(c23)C1=O	5	-2	24*	10	158*	14
O=Cc1nc(Nc2cc(F)cc(F)c2)nc(NC2CCCC2)n1	/	/	/	/	3	-8
C/C(=N\Nc1cccc([N+](=O)[O-])c1)c1ccccc1O	8	2	-5	45*	1	4
COc1ccc(N2CCN(CCNS(=O)(=O)c3ccc(Br)s3)CC2)cc1	/	/	/	/	-2	-1
COc1ccc(C(=O)CSc2nnc(-c3ccco3)n2C)cc1	6	-3	-7	5	24*	9
CC(=NN1CCN(Cc2ccccc2Cl)CC1)c1ccc(O)cc1	/	/	/	/	-7	-5
Cc1ccc(S(=O)(=O)Nn2c(O)c(C=C3N=c4ccccc4=N3)sc2=S)cc1	2	-5	-1	-13	25*	-7
CCOC(=O)c1c(-c2ccc(C)o2)csc1NC(=O)CN(C)CC(=O)Nc1ccc(C)cc1	-5	2	1	0	22*	3
CC(C)CC(=O)NC(c1ccccc1Cl)c1c(O)ccc2ccccc12 (stereo not given)	9	1	0	47*	-2	0
CCc1ccc(CNCCNC(=O)c2ccco2)cc1	/	0	/	/	21*	-10
Cc1ccc(CNc2ccc(N3CCOCC3)cc2)cc1	2	4	-9	0	-1	10
COCCSc1ncccc1-c1nc2ccccc2[nH]1	/	/	/	/	-2	6
Cn1c(=O)c2cc(S(=O)(=O)N3CCN(CCO)CC3)ccc2n(C)c1=O	/	/	/	/	-5	-2
NC(=O)c1c(NC(=O)C2CC=CCC2C(=O)O)sc2c1CCCCC2 (stereo not given)	3	1	0	1	23*	9
Oc1ccccc1-c1nnc(SCCN2CCOCC2)n1Cc1ccccc1	0	43*	-4	3	3	15
COc1cccc([C@H]2NC(=O)C/C=C/[C@@H](C)[C@@H](c3cccc(OC)c3)NC(=O)C/C=C/[C@H]2C)c1	/	/	/	/	-1	0
Cc1ccc(S(=O)(=O)NN2C(=O)/C(=C/c3ccc(C(=O)O)cc3)SC2=S)cc1	0	0	1	0	22*	-2
Cc1cc(C)c(NC(=O)CSc2ccc(-c3cccnc3)nn2)c(C)c1	1	3	1	7	23*	-6
Cn1c(SCC(=O)c2ccccc2)nnc1-c1ccco1	-1	7	4	-4	0	3
Cc1ccc2nc(N3C(=O)C(O)=C(C(=O)c4ccco4)C3c3ccc(O)cc3)sc2c1 (stereo not given)	1	-9	1	-3	21*	-28
Cc1cc(C)c(S(=O)(=O)Nc2cc(SCC(=O)O)c(O)c3ccccc23)cc1C	15	/	49*	15	/	/
